# Results filed as inconclusive are left out. Where a call stands in place of a potency, no number is given. A number with no mark means an inactive call. The source made the active and inactive calls. Calls come from the whole dose curve; as a rule, active = well fitted curve in the direction sought with a large enough effect; inconclusive = small, poorly fitted or top-dose-only effect, or another doubt; inactive = no such curve, though single readings can be large; an effect the other way counts as inactive or inconclusive.
# How the values were obtained:
# [1] = molecular target: Furin (Homo sapiens) (UniProt P09958); assay: Furin counterscreen qHTS for Zika virus inhibitors (AID 1347149); note: nearly all actives have a fitted effect of over 70% in size; note: potency is the fitted concentration of half-maximal effect
# Outline: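 Counterscreen measures cleavage of 2 microM BOC-RVRR-AMC, below its ~15 microM Km, by 5 nM full-length human furin at pH 7.0 after a 15-min compound preincubation. Inhibition derives from the 15-min fluorescence increase at 37C.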
# [2] = tested on: Zika virus NS2B-NS3 protease (linked construct); assay: Confirmatory screen NINDS AMC qHTS for Zika virus inhibitors (AID 1347152); note: nearly all actives have a fitted effect of over 70% in size; note: potency is the fitted concentration of half-maximal effect
# Outline: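 Linked NS2B-NS3 protease, 1 nM, in 10 mM Tris-HCl pH 8.0, 0.01% Tween 20; compounds preincubated 15 min at room temperature. Nle-KRR-AMC 10 microM (Km 18.3 µM); 15-min fluorescence change (340/450 nm) fitted to 4-parameter Hill.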
# [3] = tested on: Zika virus NS2B-NS3 protease (unlinked complex); assay: Confirmatory screen GU AMC qHTS for Zika virus inhibitors (AID 1347153); note: nearly all actives have a fitted effect of over 70% in size;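 for potency: enzyme at 25 nM with substrate at 10 µM below its Km of 18.3 µM; potency is the fitted concentration of half-maximal effect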
# Outline: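 Fluorescence change (ex 340/em 450 nm) over 15 min, ~20% substrate conversion, normalized to no-inhibitor and no-enzyme controls, then Hill-fitted. Unlinked protease at 25 nM; AMC peptide 10 µM.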
# [4] = tested on: Zika virus NS2B-NS3 protease; assay: Primary screen GU AMC qHTS for Zika virus inhibitors (AID 1347154); note: nearly all actives have a fitted effect of over 70% in size; note: potency is the fitted concentration of half-maximal effect
# Outline: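 Unlinked Zika NS2B hydrophilic domain–NS3 protease complex at 25 nM in 10 mM Tris-HCl pH 8.0, 0.01% Tween 20, with an AMC peptide substrate. Fluorescence change (340/450 nm) over 15 min at room temperature, normalized to controls, fitted to 4-parameter Hill.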
# [5] = Confirmatory screen NINDS Rhodamine qHTS for Zika virus inhibitors (AID 1347161); note: nearly all actives have a fitted effect of over 60% in size; note: potency is the fitted concentration of half-maximal effect
# Outline: (§1)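 Enzyme (25 nM, linked NS2B-NS3) was preincubated 15 min with compound in 10 mM Tris-HCl pH 8.0, 0.01% Tween 20. Rhodamine110 substrate (1.5 microM) was then added and fluorescence read at start and after 15 min.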
# [6] = HepG2 cells viability qHTS for Zika virus inhibitors (AID 1347168)
# Outline: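 qHTS titration; 24-48 h compound exposure, 37 degrees C/5% CO2; DMEM, 4% FBS; CellTiter Glo ATP luminescence.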
# [7] = Tertiary RLuc qRT-PCR qHTS assay for Zika virus inhibitors (AID 1347169); note: nearly all actives have a fitted effect of over 55% in size; note: potency is the fitted concentration of half-maximal effect
# Outline: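 Vero cells (1,000/well) infected with recombinant ZIKV-RLuc (Cambodian) at MOI 1-2 after compound addition, 48-72 hrs at 37 degrees C. Live-cell Renilla luciferase substrate added; luminescence read after 1-1.5 hrs.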
# [8] = qHTS to identify inhibitors of the type 1 interferon - major histocompatibility complex class I in skeletal muscle: primary screen against the NCATS Mechanism Interrogation Plate v5.0 (MIPE) Libary (AID 1347411); note: nearly all actives have a fitted effect of over 65% in size
# Outline: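 HLA-B HiBit myoblasts, dexamethasone-free medium + 4 ng/ml IFN-b, 24 h compound, 11-pt 1:3 from 46 uM final. Readout: Nano-Glo HiBiT lytic luminescence after 10 min lysis, RT.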
# [9] = tested on: Zika virus NS2B-NS3 protease (unlinked); assay: Optimization of GU AMC qHTS for Zika virus inhibitors: Unlinked NS2B-NS3 protease assay (AID 1347151); note: series mostly up to about 52 µM; nearly all actives have a fitted effect of over 80% in size
# Outline: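 Noncovalent NS2B hydrophilic domain–NS3 protease complex (25 nM final) in 10 mM Tris-HCl pH 8.0, 0.01% Tween 20; AMC substrate, room temperature 15 min (~20% conversion); fluorescence change normalized, 4-parameter Hill fit.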
# [10] = tested on: Zika virus NS2B-NS3 protease (linked construct); assay: 384 well plate NINDS Rhodamine confirmatory qHTS for Zika virus inhibitors (AID 1347164);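 note: fluorescence from protease cleavage of Ac-LKRR-rhodamine 110 substrate; potency is the fitted concentration of half-maximal effect; nearly all actives have a fitted effect of over 65% in size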
# Outline: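 Linked NS2B-NS3 protease (final 5, 30 or 60 nM) preincubated ~15 minutes with compounds, then 10 microM Ac-LKRR-Rhodamine 110 added. Fluorescence (485/538 nm) read after 25 minutes at room temperature, normalized to no-enzyme and no-inhibitor controls.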
# [11] = Confirmatory screen GU Rhodamine qHTS for Zika virus inhibitors qHTS (AID 1347157)
# Outline: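 Compounds, tested up to 114 microM, were incubated for 15 minutes with 25 nM unlinked NS2B-NS3 protease at pH 8.0. Cleavage of 1.5 microM Rhodamine110 substrate was then followed by fluorescence for 15 minutes.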
# [12] = tested on: Zika virus NS2B-NS3 protease (linked construct); assay: Primary screen NINDS Rhodamine qHTS for Zika virus inhibitors (AID 1347160); note: nearly all actives have a fitted effect of over 55% in size; note: potency is the fitted concentration of half-maximal effect
# Outline: as §1
# [13] = tested on: Zika virus NS2B-NS3 protease (unlinked complex); assay: Primary screen GU Rhodamine qHTS for Zika virus inhibitors: Unlinked NS2B-NS3 protease assay (AID 1347159); note: potency is the fitted concentration of half-maximal effect; nearly all actives have a fitted effect of over 60% in size
# Outline: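 Enzyme 25 nM in Tris-HCl pH 8.0 + 0.01% Tween 20; compounds up to 114 microM, 15 min RT dark; + Rhod110 substrate 1.5 microM; read t0 and 15 min; delta fluorescence → % inhibition → 4-parameter Hill fit.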
# [14] = tested on: Zika virus NS2B-NS3 protease (linked); assay: 384 well plate NINDS AMC confirmatory qHTS for Zika virus inhibitors (AID 1347163); note: nearly all actives have a fitted effect of over 50% in size; note: potency is the fitted concentration of half-maximal effect
# Outline: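 Enzyme (5, 30 or 60 nM final) first met test compounds for ~15 min. The AMC-tagged peptide Ac-VKTGKR-AMC followed at 30 microM. Fluorescence was then recorded at 25 min and scaled against no-enzyme and no-inhibitor wells.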
# [15] = qHTS to identify inhibitors of the type 1 interferon - major histocompatibility complex class I in skeletal muscle: primary screen against the NCATS Pharmaceutical Collection (AID 1347407);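 note: luminescence of HiBiT knocked into endogenous HLA-B as interferon-induced MHC class I level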
# Outline: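 Immortalized human myoblasts (C25cl48) with HiBiT knocked into endogenous HLA-B*08:01 were stimulated with 4.0 ng/ml IFN-beta and treated with compounds ([…] top 46 uM) for 24 hrs at 37 C. HiBiT lytic luminescence read.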
# [16] = molecular target: Protein phosphatase 1D (Homo sapiens) (UniProt O15297); assay: RapidFire Mass Spectrometry qHTS Assay for Modulators of WT P53-Induced Phosphatase 1 (WIP1) (AID 1347424); note: potency is the fitted concentration of half-maximal effect
# Outline: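 RapidFire MS readout of dephosphorylated VEPPL-S-QETFS product, with 1 uM isotope-labelled peptide standard. Reaction: 10 nM WIP1, 2 uM phosphopeptide substrate, 5 min, room temperature, after 1 h compound preincubation; stopped with 0.5% formic acid.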
# [17] = ZIKV-mCherry secondary qHTS for Zika virus inhibitors (AID 1347158); note: top concentration of the series differs between compounds
# Outline: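 Read-out is percent infection: mCherry-positive Vero cells (nuclear-proximal intensity >450 RFU, 3 SD above negative controls) counted by high-content imaging of Hoechst-stained, PFA-fixed wells after 48-72 h with ZIKV-mCherry at MOI 1 and compound.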
# Furin (Homo sapiens), sequence (P09958 whole entry, looked up): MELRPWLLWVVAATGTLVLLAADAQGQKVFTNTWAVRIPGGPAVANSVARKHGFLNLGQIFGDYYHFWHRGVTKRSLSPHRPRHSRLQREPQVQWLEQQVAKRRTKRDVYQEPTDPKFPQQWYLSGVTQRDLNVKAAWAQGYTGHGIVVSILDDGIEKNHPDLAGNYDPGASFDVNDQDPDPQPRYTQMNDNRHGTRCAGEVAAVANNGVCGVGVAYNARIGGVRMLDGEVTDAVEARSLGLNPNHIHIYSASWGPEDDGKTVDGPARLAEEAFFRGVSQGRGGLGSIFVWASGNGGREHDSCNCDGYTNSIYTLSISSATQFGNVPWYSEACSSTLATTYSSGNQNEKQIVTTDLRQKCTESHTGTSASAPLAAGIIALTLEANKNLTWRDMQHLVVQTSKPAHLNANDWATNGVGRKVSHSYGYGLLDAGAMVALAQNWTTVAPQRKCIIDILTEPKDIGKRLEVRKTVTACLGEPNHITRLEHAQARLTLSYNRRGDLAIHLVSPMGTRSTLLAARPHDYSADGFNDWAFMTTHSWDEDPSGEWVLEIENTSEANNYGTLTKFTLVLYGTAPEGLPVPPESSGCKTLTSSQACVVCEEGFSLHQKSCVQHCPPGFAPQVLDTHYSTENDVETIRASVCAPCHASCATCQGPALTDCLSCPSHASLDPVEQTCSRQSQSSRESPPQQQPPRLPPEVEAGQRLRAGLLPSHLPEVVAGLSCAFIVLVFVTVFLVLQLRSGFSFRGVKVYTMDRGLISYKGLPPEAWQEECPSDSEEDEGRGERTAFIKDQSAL
# Protein phosphatase 1D (Homo sapiens), sequence (O15297 whole entry, looked up): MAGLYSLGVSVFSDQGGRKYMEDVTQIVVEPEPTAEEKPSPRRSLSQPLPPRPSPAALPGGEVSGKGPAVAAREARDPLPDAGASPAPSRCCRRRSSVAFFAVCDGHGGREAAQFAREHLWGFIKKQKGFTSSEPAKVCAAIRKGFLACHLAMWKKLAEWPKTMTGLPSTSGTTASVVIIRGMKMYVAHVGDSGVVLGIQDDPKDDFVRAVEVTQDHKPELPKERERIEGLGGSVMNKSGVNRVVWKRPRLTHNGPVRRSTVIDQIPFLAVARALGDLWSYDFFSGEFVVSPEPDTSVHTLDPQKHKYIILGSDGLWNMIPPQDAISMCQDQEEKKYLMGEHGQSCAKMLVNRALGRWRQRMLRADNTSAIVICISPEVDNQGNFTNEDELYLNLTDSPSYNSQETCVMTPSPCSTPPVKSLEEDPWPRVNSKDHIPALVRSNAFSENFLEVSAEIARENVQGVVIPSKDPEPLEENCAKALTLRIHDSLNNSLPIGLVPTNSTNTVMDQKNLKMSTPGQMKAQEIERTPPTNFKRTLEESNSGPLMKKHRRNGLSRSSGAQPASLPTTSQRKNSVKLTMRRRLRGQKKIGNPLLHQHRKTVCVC
smiles,measurement,setting,value
CC[C@H](C)n1cc(C)c2c(C(=O)NCc3c(C)cc(C)[nH]c3=O)cc(-c3ccc(N4CCNCC4)nc3)cc21,Potency,[1],27 µM (active)
same,Potency,[2],27.1 µM (active)
same,Potency,[3],27.1 µM (active)
same,Potency,[4],21.5 µM (active)
same,Potency,[5],inactive
same,outcome,[6],inactive
same,Potency,[7],inactive
same,Potency,[8],inactive
CCc1cc(-c2n[nH]c(C)c2-c2ccc3c(c2)OCCO3)c(O)cc1O,Potency,[4],inactive
C[C@H](CCC(=O)O)[C@H]1CC[C@H]2[C@H]3[C@@H](CC[C@]12C)[C@@]1(C)CC[C@@H](O)C[C@H]1C[C@@H]3O,Potency,[4],inactive
OC(c1cc(C(F)(F)F)nc2c(C(F)(F)F)cccc12)C1CCCCN1 (stereo not drawn),Potency,[1],0.961 µM (active)
same,outcome,[9],inactive
same,Potency,[7],16.5 µM (active)
CCNC(=O)[C@H]1O[C@@H](n2cnc3c(N)nc(NCCc4ccc(CCC(=O)O)cc4)nc32)[C@H](O)[C@H]1O,Potency,[4],inactive
O=C(O)Cc1cccc(OCCCN(Cc2cccc(C(F)(F)F)c2Cl)CC(c2ccccc2)c2ccccc2)c1,Potency,[1],7.62 µM (active)
same,Potency,[2],19.2 µM (active)
same,Potency,[3],17.1 µM (active)
same,Potency,[5],1.56 µM (active)
same,Potency,[10],28.2 µM (active)
same,outcome,[6],inactive
CCCCOCCOc1nc(-c2ccc(C(=O)O)c(F)c2)sc1C,Potency,[1],12.1 µM (active)
same,Potency,[2],19.2 µM (active)
same,Potency,[3],12.1 µM (active)
same,Potency,[5],49.3 µM (active)
same,outcome,[6],inactive
same,Potency,[7],inactive
CC(=O)OCC(=O)[C@@]12OC(C)(C)O[C@H]1C[C@H]1[C@@H]3C[C@H](F)C4=CC(=O)C=C[C@]4(C)[C@@]3(F)[C@@H](O)C[C@@]12C,Potency,[4],inactive
Cc1cc(CS(=O)(=O)c2ccccc2)cc(OCc2ccc(CN3CCC[C@H]3CO)cc2)c1,Potency,[4],inactive
COc1ccc(CCN(C)CCCOc2ccc(S(=O)(=O)c3[nH]c4ccccc4c3C(C)C)cc2)cc1OC,Potency,[4],inactive
N#CC1(c2cccc(C(=O)Nc3cc(Oc4ccc5nc(NC(=O)C6CC6)sc5n4)ccc3F)c2Cl)CC1,Potency,[1],inactive
same,Potency,[2],inactive
same,Potency,[3],inactive
same,Potency,[4],21.5 µM (active)
same,Potency,[11],22.1 µM (active)
same,Potency,[12],inactive
same,Potency,[10],50.1 µM (active)
same,outcome,[6],inactive
same,Potency,[8],inactive
Cc1nc(C(=O)NCC(=O)O)c(O)c2ccc(Oc3ccccc3)cc12,Potency,[2],21.5 µM (active)
same,Potency,[4],21.5 µM (active)
same,Potency,[11],44.1 µM (active)
same,Potency,[13],22.4 µM (active)
same,Potency,[12],inactive
same,Potency,[5],34.9 µM (active)
same,outcome,[6],inactive
same,Potency,[7],inactive
O=C1Nc2ccc(I)cc2C1=Cc1cc(Br)c(O)c(Br)c1,Potency,[1],inactive
same,Potency,[2],inactive
same,Potency,[3],inactive
same,Potency,[5],24.8 µM (active)
same,outcome,[6],inactive
same,Potency,[7],inactive
O=C(Nc1ccccc1)Nc1ccc(-c2ccc(C(=O)[C@H]3CCC[C@H]3C(=O)O)cc2)cc1,Potency,[1],34 µM (active)
same,Potency,[2],24.1 µM (active)
same,Potency,[3],24.1 µM (active)
same,Potency,[5],3.92 µM (active)
same,Potency,[14],inactive
same,Potency,[10],14.1 µM (active)
same,outcome,[6],inactive
same,Potency,[7],inactive
CNC(=O)[C@H](CC1=CN=C2C=CCC=C12)NC(=O)[C@@H](CC(=O)NO)CC(C)C,Potency,[4],inactive
N=C1SC(=Cc2ccc(-c3ccc4c(c3)C(=O)NC4=O)o2)C(=O)N1c1ccc(Br)cc1,Potency,[4],inactive
O=C(Nc1cccc2c(=O)cc(-c3nn[nH]n3)oc12)c1ccc(OCCCCc2ccccc2)cc1,Potency,[1],30.4 µM (active)
same,Potency,[2],5.41 µM (active)
same,Potency,[3],6.81 µM (active)
same,Potency,[5],1.75 µM (active)
same,Potency,[14],28.2 µM (active)
same,outcome,[6],inactive
same,outcome,[15],inactive
same,Potency,[16],15.8 µM (active)
COc1cc([C@@H]2c3cc4c(cc3[C@@H](O[C@@H]3O[C@@H]5CO[C@@H](C)O[C@@H]5[C@H](O)[C@@H]3O)[C@H]3COC(=O)[C@H]23)OCO4)cc(OC)c1O,Potency,[4],inactive
COc1cc(Nc2nc3ccccc3nc2NS(=O)(=O)c2ccc(NC(=O)c3ccc(C)c(OC)c3)cc2)cc(OC)c1,Potency,[2],6.98 µM (active)
same,Potency,[3],5.55 µM (active)
same,Potency,[4],inactive
same,Potency,[11],1.39 µM (active)
same,outcome,[17],inactive
same,Potency,[12],3.16 µM (active)
same,Potency,[5],1.39 µM (active)
same,Potency,[14],inactive
same,Potency,[10],8.91 µM (active)
same,outcome,[6],inactive
same,Potency,[8],inactive
COc1cc(Cl)cn2c(-c3cccc(NC4CNC4)n3)cnc12,Potency,[1],27.1 µM (active)
same,Potency,[2],27.1 µM (active)
same,Potency,[3],inactive
same,outcome,[6],inactive
same,Potency,[7],inactive
O=c1[nH]c(=O)n([C@H]2C[C@@H](O)[C@@H](CO)O2)cc1I,Potency,[4],inactive
C#C[C@]1(O)CC[C@H]2[C@H]3CCc4cc(OC)ccc4[C@H]3CC[C@@]21C,Potency,[4],inactive
CN(C)CCN(C)C(=O)c1ccc(NC(=O)Nc2ccc(-c3nc(N4CCOCC4)c4ccn(CC(F)(F)F)c4n3)cc2)cc1,Potency,[4],inactive
OC[C@H]1O[C@@H](Oc2ccc(O)cc2)[C@H](O)[C@@H](O)[C@H]1O,Potency,[4],inactive
CN[C@H]1[C@@H](O[C@@H]2[C@H](O[C@@H]3[C@@H](O)[C@@H](O)[C@@H](N=C(N)N)[C@@H](O)[C@@H]3N=C(N)N)O[C@H](C)[C@@]2(O)C=O)O[C@@H](CO)[C@@H](O)[C@H]1O,Potency,[4],inactive
CC(C)c1onc(-c2c(Cl)cccc2Cl)c1COc1ccc(C=Cc2cccc(C(=O)O)c2)c(Cl)c1,Potency,[1],30.4 µM (active)
same,Potency,[2],24.1 µM (active)
same,Potency,[3],24.1 µM (active)
same,Potency,[4],13.6 µM (active)
same,Potency,[5],1.56 µM (active)
same,outcome,[6],inactive

# From PubChem BioAssay (NCATS)
